# Bioassay records from PubChem.
# An excerpt weighted towards active compounds, which were near 4.7% of everything screened.
# TRHR enhancer: allosteric enhancers of human TRH receptor; TRHR cells, fluo-8 calcium fluorescence, EC20 TRH enhancement; enhancement, % at 2 µM; actives 0.66% (n = 360,000); in the data active = enhancement above about 30%; also: 0% is about no effect
#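 Enhancer read-out: after compound pinning and an initial kinetic agonist-mode read, an EC20 of TRH (10 nM final) was injected and fluo-8 calcium signal (Ex 480/Em 530) followed at 1 s/cycle for 100 cycles in TRHR-expressing cells.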
# TRHR ag: TRH receptor (human) agonism; P34981; TRHR cells, calcium flux fluo-8, FDSS agonist mode; activation, % at 2 µM; actives 0.18% (n = 360,000); also: 0% is about no effect
#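 Read-out: compound-evoked intracellular calcium rise in TRHR cells, fluo-8 dye, kinetic FDSS fluorescence at 1 s/cycle following a 10-cycle baseline. Cells cultured overnight before dye loading (30 min–1.5 h, RT).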
# D1 agonist: activates the human D1 dopamine receptor. HEK293 T-REx D1 cells, calcium flux, agonist mode. actives 1% (n = 360,000). P21728. activation, % at 2 µM; also: 0% is about no effect
# Target sequence (P21728 whole entry, looked up): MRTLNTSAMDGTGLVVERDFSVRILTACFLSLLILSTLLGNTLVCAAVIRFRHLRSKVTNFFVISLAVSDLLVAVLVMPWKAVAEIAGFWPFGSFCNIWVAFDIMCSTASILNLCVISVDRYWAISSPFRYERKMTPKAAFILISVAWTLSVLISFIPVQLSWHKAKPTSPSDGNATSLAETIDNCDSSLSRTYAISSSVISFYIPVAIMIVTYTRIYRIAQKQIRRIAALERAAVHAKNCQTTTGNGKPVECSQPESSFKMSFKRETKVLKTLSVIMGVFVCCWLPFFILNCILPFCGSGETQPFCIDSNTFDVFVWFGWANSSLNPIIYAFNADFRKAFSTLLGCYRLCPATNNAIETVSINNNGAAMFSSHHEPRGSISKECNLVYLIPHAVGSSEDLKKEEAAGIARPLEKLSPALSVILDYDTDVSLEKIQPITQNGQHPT
#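 Tetracycline-induced HEK293 TREx D1 cells, force-coupled to calcium signalling, were dye-loaded with a no-wash calcium kit. Compound was pin-added after a 10 s baseline. Fluorescence was read kinetically at 1 cycle/s for 180 s, with calcium rises flagged as agonism.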
# D1 PAM: potentiators of human D1 dopamine receptor; P21728; actives 0.036% (n = 360,000); HEK293 TREx D1 cells, calcium flux, dopamine EC20 potentiation; potentiation, % at 10 µM; in the data active = potentiation above about 30%; also: 0% is about no effect
# D1 antagonist: human D1 dopamine receptor antagonism. P21728. HEK293 TREx D1 cells, calcium flux, dopamine EC80; active compounds read low. activity change, negative = inhibition, % at 10 µM. actives 3.2% (n = 360,000); in the data active = activity change below about -30%; also: % is scaled to controls: 0 for no effect and ±100 for the full control effect
#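 HEK293 T-REx cells expressing inducible, force-coupled D1 receptor; no-wash Ca dye, 30–90 min RT. Cmpd → 180 s read at 1 Hz → EC80 DA → 180 s read.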
# The depositor's hits bear a star; ! = not confirmed by another sample. Rule as the data show it, unless noted: active = activation above about 30%; inactive = the rest.
SMILES,TRHR enhancer,TRHR ag,D1 agonist,D1 PAM,D1 antagonist
Cc1ccsc1/C=N/NC(=O)CO,2,0,4,5,7
Cc1cccc(-n2c(CNC(=O)Cc3ccccc3)n[nH]c2=S)c1,3,0,1,7,1
COc1ccc(-c2nnn(CC(=O)N(c3cccc(O)c3)C(C)C(=O)NC3CCCC3)n2)cc1OC (centres undefined),15,-1,1,-8,-32*
CCCn1c(=O)c2sccc2n2c(CCCC(=O)NCc3cccnc3)nnc12,-8,1,1,1,-15
CCN(CC)CCOC(=O)c1ccc(NC(=O)CCCN2C(=O)/C(=C/c3cccs3)SC2=S)cc1,0,2,10,-22,-77*
Cc1c(N=C2Nc3cccc4cccc2c34)c(=O)n(-c2ccccc2)n1C,6,10,36*,-6,-8
COc1ccc(C(=O)C2CCCN(Cc3cccn3-c3ccc(Cl)cn3)C2)c(OC)c1 (centres undefined),1,1,33*,-3,-7
COc1cccc(N/C(=N/C(=S)Nc2ccc(C)cc2C)Nc2nc(C)cc(C)n2)c1,3,1,9,-4,-61*
CCOC(=O)c1c(C)oc2ncnc(N3CCN(c4ccccc4)CC3)c12,3,-2,-1,1,-45*
Cc1ccc(/C=C2/NC(=O)N(Cc3ccccc3F)C2=O)s1,-1,14,43*,-4,9
COc1ccccc1NC(=O)c1ccc(Cl)c(S(=O)(=O)NCc2ccco2)c1,4,-1,-1,-1,24
O=C(NCc1ccco1)C(=O)NCC1OCCN1S(=O)(=O)c1cc(F)ccc1F (centres undefined),5,0,3,10,-5
CCn1ccc2cc(S(=O)(=O)N3CCCN(C(=O)Nc4ccccc4OC)CC3)ccc21,-5,-1,1,1,-1
CN(C)C(=O)c1ccc(NC(=O)c2cccc(S(=O)(=O)N3CCCc4ccccc43)c2)cc1,7,0,7,-4,-31*
O=S(=O)(c1ccccc1)n1nc(-c2ccco2)nc1NCc1ccccc1,0,0,5,1,-4
CCCCCC(=O)Nc1cccc(S(=O)(=O)NC2=NCCCCC2)c1,3,1,1,2,-24
CNCc1c(OCc2ccccc2F)ccc2ccccc12,-1,-1,39*,-3,-81*
S=C(NCc1ccco1)Nc1ccccc1,14,0,2,-4,8
CCS(=O)(=O)c1ncc(Cl)c(C(=O)N(Cc2ccccc2)c2ccc(OC)cc2)n1,-25,-1,-2,-2,-3
Cc1oc(-c2cccc(Cl)c2)nc1CSCC(=O)NCc1ccccc1Cl,-2,1,9,0,5
Cc1ccc(S(=O)(=O)N2CCC(=O)N(CCOC(=O)Nc3ccccc3C)CC2)cc1,-1,0,-4,-6,-31*
COc1ccc(CCN(C)CCC(=O)Nc2cccc(C)c2)cc1OC,-2,1,3,-5,-33*
O=C(NC(=S)Nc1ccc(N2CCCC2)cc1)c1ccccc1[N+](=O)[O-],11,0,0,-2,-72*
c1ccc(-c2ccccc2OCCCN2CCCC2)cc1,-3,0,10,-3,-39*
Cc1ccc(N2CC(C(=O)Nc3nnc(SCc4ccccn4)s3)CC2=O)cc1 (centres undefined),1,0,4,1,0
SMILES,TRHR enhancer,TRHR ag,D1 agonist,D1 PAM,D1 antagonist
COc1cc2c(cc1NS(=O)(=O)c1cccc(C#N)c1)n(C)c(=O)n2C,-3,0,-1,0,7
O=C(CNC(=O)c1ccccc1)NCCc1ccc(O)c(O)c1,-2,0,4,-5,-39*
CC(C)(C)C1CCC(OCC(O)CN2CCN(Cc3ccccc3)CC2)CC1 (centres undefined),32*,0,8,6,-2
CN(C)c1ccc(/C=C/c2ccc3c4ccccc4ccc3[n+]2-c2ccccc2)cc1,-9,2,4,-5,-33*
CC(=O)Nc1ccc(S(=O)(=O)Nc2cccc(-c3ccc4nncn4n3)c2)cc1,-2,0,1,3,2
Cc1ccc(/C=C/C(=O)NCCCc2ccccc2)cc1,-5,-1,22,-8,-40*
CSc1nnc(NC(=O)c2cc(=O)c3cc(C)c(C)cc3o2)s1,-2,0,0,-2,3
Cn1nnnc1NCc1cccc(Cl)c1,2,0,0,-4,4
O/C(=C\c1ccc2ccccc2n1)c1ccc(O)cc1O,4,16,71*,-4,12
COC(=O)c1ccc(Oc2coc3cc(OCc4cnn(-c5ccccc5)c4)ccc3c2=O)cc1,0,0,4,-3,-38*
COc1cccc(N2CCN(C(=O)c3cccnc3)CC2)c1,0,-1,3,6,-39*
Cc1ccc(NC(=O)Cn2c(=O)n(-c3ccccc3)c(=O)c3ccc(C(=O)NCc4ccc5c(c4)OCO5)cc32)c(C)c1,-7,3,13,-1,-9
Cc1ccc(-c2noc(CN(C3CCCCC3)S(=O)(=O)c3ccc(C)cc3)n2)cc1,-10,1,5,-1,6
CCN(CC)S(=O)(=O)c1cccc(S(=O)(=O)N2CCCCC2)c1,-8,0,3,-6,-33*
CCOC(=O)/C(C#N)=C\c1ccc(CC)s1,6,0,-1,5,2
COc1ccc(C(NC(=O)CN2C(=O)NC3(CCc4ccccc43)C2=O)c2ccc(OC)cc2)cc1 (centres undefined),2,1,2,-7,-7
CCC(=O)N1CCc2cc(S(=O)(=O)NC(CC(C)C)C(=O)NCc3ccc(F)cc3)ccc21 (centres undefined),12,-1,-1,4,-40*
CC1CCCN(S(=O)(=O)c2ccc(NC(=O)CNC3CCCC3)cc2)C1 (centres undefined),29,0,1,-5,-16
COC1=C(OC)C(=O)C(CCCCCCCCCCO)=C(C)C1=O,-5,1,26,-2,-41*
Cc1cccc(S(=O)(=O)NC2CCN(C#N)C2)c1 (centres undefined),3,2,6,-3,-16
CC(O)CNc1nc2sc3c(c2c(=O)n1Cc1ccco1)CCCCC3 (centres undefined),4,-1,34*,1,7
CCN(CC)CCOC(=O)c1ccc(NC(=O)CCCN2C(=O)/C(=C\c3cccs3)SC2=S)cc1,-5,6,23,-21,-66*
O=C(N=c1ccn(-c2nc3ccccc3nc2NS(=O)(=O)c2ccccc2)cc1)c1ccccc1Cl,39*,5,38*,-4,4
